Hit rate of the full screen: of about 5,500 compounds, about 2,000 (36%) were called active. About 18% were inconclusive and are not listed. Cut-off read from the data, not from the text of the source: active = normalized growth mostly below about 0.91 (no sharp cut-off); inconclusive = no clear call, values can overlap the other calls; inactive = mostly above about 0.92. The list shows a part of the results.
Experiment: chemical genetic growth profiling, strain panel (AID 1159580);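 note: tested at 20 µM; growth read once vehicle control cultures reached saturation at 30 °C; 1 = growth at the plate median or of vehicle wells; lower values mean less growth of the strain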
Settings: growth OD

Measured: normalized growth

NC[C@@H]1O[C@H](O[C@@H]2[C@@H](CO)OC(O[C@@H]3[C@@H](O)[C@H](N)C[C@H](N)[C@H]3OC3O[C@H](CN)[C@@H](O)[C@H](O)[C@H]3N)[C@@H]2O)[C@H](N)[C@@H](O)[C@@H]1O (some centres not stated)
inactive: S. cerevisiae deletion strains, locus YJR075W, strain HOC1, hits give low values 1.02 | S. cerevisiae deletion strains, locus YKL009W, strain mrt4, hits give low values 1.06 | S. cerevisiae deletion strains, locus YKL068W, hits give low values 1.01 | S. cerevisiae deletion strains, locus YKL085W, strain MDH1 (second series), hits give low values 1.01 | S. cerevisiae deletion strains, locus YKL085W, strain MDH1, hits give low values 1.01 | S. cerevisiae deletion strains, locus YKL160W, strain elf1, hits give low values 1.02 | S. cerevisiae deletion strains, locus YKL190W, strain CNB1, hits give low values 1 | S. cerevisiae deletion strains, locus YKR001C, strain vps1, hits give low values 1.04 | S. cerevisiae deletion strains, locus YKR026C, strain gcn3, hits give low values 1.03 | S. cerevisiae deletion strains, locus YKR091W, strain srl3, hits give low values 1.02 | S. cerevisiae deletion strains, locus YLL001W, strain dnm1, hits give low values 1.06 | S. cerevisiae deletion strains, locus YLL026W, hits give low values 1.02 | S. cerevisiae deletion strains, locus YLL041C, strain sdh2, hits give low values 1.02 | S. cerevisiae deletion strains, locus YLR027C, strain aat2, hits give low values 1.01 | S. cerevisiae deletion strains, locus YLR039C, strain RIC1, hits give low values 0.973 | S. cerevisiae deletion strains, locus YLR058C, strain SHM2, hits give low values 1 | S. cerevisiae deletion strains, locus YLR102C, strain apc9, hits give low values 1.02 | S. cerevisiae deletion strains, locus YLR113W, strain HOG1, hits give low values 0.981 | S. cerevisiae deletion strains, locus YLR221C, strain rsa3, hits give low values 1.04 | S. cerevisiae deletion strains, locus YLR258W, strain gsy2, hits give low values 1.01 | S. cerevisiae deletion strains, locus YLR262C, strain YPT6 (second series), hits give low values 1.03 | S. cerevisiae deletion strains, locus YLR262C, strain YPT6, hits give low values 1.02 | S. cerevisiae deletion strains, locus YLR268W, strain sec22, hits give low values 1.05 | S. cerevisiae deletion strains, locus YLR320W, strain mms22, hits give low values 1.05 | S. cerevisiae deletion strains, locus YLR330W, strain CHS5, hits give low values 0.996 | S. cerevisiae deletion strains, locus YLR342W, strain FKS1 (second series), hits give low values 1.03 | S. cerevisiae deletion strains, locus YLR342W, strain FKS1, hits give low values 1.03 | S. cerevisiae deletion strains, locus YLR357W, strain rsc2, hits give low values 1.04 | S. cerevisiae deletion strains, locus YLR370C, strain arc18, hits give low values 1.04 | S. cerevisiae deletion strains, locus YLR371W, strain rom2, hits give low values 1.02 | S. cerevisiae deletion strains, locus YLR384C, strain iki3, hits give low values 1.03 | S. cerevisiae deletion strains, locus YLR418C, strain cdc73, hits give low values 1.04 | S. cerevisiae deletion strains, locus YML016C, strain PPZ1, hits give low values 1.01 | S. cerevisiae deletion strains, locus YML032C, strain rad52, hits give low values 1.02 | S. cerevisiae deletion strains, locus YML120C, strain ndi1, hits give low values 1.05 | S. cerevisiae deletion strains, locus YML124C, strain tub3, hits give low values 1.01 | S. cerevisiae deletion strains, locus YMR058W, strain fet3, hits give low values 1.03 | S. cerevisiae deletion strains, locus YMR078C, strain ctf18, hits give low values 1.04 | S. cerevisiae deletion strains, locus YMR125W, strain sto1, hits give low values 1.04 | S. cerevisiae deletion strains, locus YMR129W, hits give low values 1.02 | S. cerevisiae deletion strains, locus YMR205C, strain PFK2, hits give low values 1.03 | S. cerevisiae deletion strains, locus YMR223W, strain ubp8, hits give low values 1 | S. cerevisiae deletion strains, locus YMR231W, strain pep5, hits give low values 1.03 | S. cerevisiae deletion strains, locus YMR263W, strain SAP30, hits give low values 1.01 | S. cerevisiae deletion strains, locus YMR307W, strain GAS1, hits give low values 1.1 | S. cerevisiae deletion strains, locus YNL067W, strain RPL9B, hits give low values 1.02 | S. cerevisiae deletion strains, locus YNL071W, strain lat1, hits give low values 1.03 | S. cerevisiae deletion strains, locus YNL128W, strain TEP1, hits give low values 1.02 | S. cerevisiae deletion strains, locus YNL153C, strain GIM3, hits give low values 1 | S. cerevisiae deletion strains, locus YNL183C, strain NPR1, hits give low values 0.944 | S. cerevisiae deletion strains, locus YNL209W, strain ssb2, hits give low values 1.03 | S. cerevisiae deletion strains, locus YNL233W, strain BNI4, hits give low values 0.985 | S. cerevisiae deletion strains, locus YNL248C, strain rpa49, hits give low values 0.992 | S. cerevisiae deletion strains, locus YNL250W, strain rad50, hits give low values 1 | S. cerevisiae deletion strains, locus YNL271C, strain bni1, hits give low values 1.02 | S. cerevisiae deletion strains, locus YNL298W, strain CLA4, hits give low values 1.01 | S. cerevisiae deletion strains, locus YNL307C, strain MCK1, hits give low values 1.02 | S. cerevisiae deletion strains, locus YNL322C, strain KRE1 (second series), hits give low values 1.04 | S. cerevisiae deletion strains, locus YNL322C, strain KRE1, hits give low values 0.997 | S. cerevisiae deletion strains, locus YNR049C, strain mso1, hits give low values 1.03 | S. cerevisiae deletion strains, locus YNR052C, strain pop2, hits give low values 1.01 | S. cerevisiae deletion strains, locus YOL006C, strain TOP1, hits give low values 0.979 | S. cerevisiae deletion strains, locus YOL012C, strain htz1 0.869 | S. cerevisiae deletion strains, locus YOL147C, strain pex11, hits give low values 1.01 | S. cerevisiae deletion strains, locus YOR001W, strain rrp6, hits give low values 0.982 | S. cerevisiae deletion strains, locus YOR061W, strain CKA2, hits give low values 1.01 | S. cerevisiae deletion strains, locus YOR069W, strain VPS5, hits give low values 1 | S. cerevisiae deletion strains, locus YOR070C, strain gyp1, hits give low values 1.03 | S. cerevisiae deletion strains, locus YOR080W, strain dia2, hits give low values 1.03 | S. cerevisiae deletion strains, locus YOR083W, strain WHI5, hits give low values 1.02 | S. cerevisiae deletion strains, locus YOR106W, strain vam3, hits give low values 1.04 | S. cerevisiae deletion strains, locus YOR136W, strain idh2, hits give low values 1.01 | S. cerevisiae deletion strains, locus YOR144C, strain elg1, hits give low values 1.02 | S. cerevisiae deletion strains, locus YOR184W, strain ser1, hits give low values 1.03 | S. cerevisiae deletion strains, locus YOR231W, strain MKK1, hits give low values 1.01 | S. cerevisiae deletion strains, locus YOR265W, strain rbl2, hits give low values 1.02 | S. cerevisiae deletion strains, locus YOR270C, strain vph1, hits give low values 1.06 | S. cerevisiae deletion strains, locus YOR290C, strain snf2, hits give low values 1.04 | S. cerevisiae deletion strains, locus YOR316C, strain cot1, hits give low values 1.03 | S. cerevisiae deletion strains, locus YPL051W, strain arl3, hits give low values 1.01 | S. cerevisiae deletion strains, locus YPL055C, strain LGE1, hits give low values 0.973 | S. cerevisiae deletion strains, locus YPL078C, strain atp4, hits give low values 1.01 | S. cerevisiae deletion strains, locus YPL106C, strain sse1, hits give low values 1.01 | S. cerevisiae deletion strains, locus YPL240C, strain hsp82, hits give low values 1.03 | S. cerevisiae deletion strains, locus YPL241C, strain CIN2, hits give low values 0.998 | S. cerevisiae deletion strains, locus YPL256C, strain CLN2, hits give low values 0.997 | S. cerevisiae deletion strains, locus YPR119W, strain clb2, hits give low values 1.02 | S. cerevisiae deletion strains, locus YPR141C, strain kar3, hits give low values 1.02 | S. cerevisiae deletion strains, locus YPR163C, strain tif3, hits give low values 1.03 | S. cerevisiae deletion strains, locus YPR167C, strain met16, hits give low values 1.02 | S. cerevisiae deletion strains, strain wtn01, hits give low values 1.03 | S. cerevisiae strains, strain wild type, hits give low values 1.01
